About 14,000 (4.5%) of roughly 310,000 compounds showed an effect of 50% or more. The effect is printed as a negative number. The full list was thinned out, with strong results kept by preference.
What follows are compounds tested against human ether-à-go-go-related gene (hERG) potassium channel (human, UniProt Q12809) (assay: primary screen, population patch clamp on CHO cells stably expressing hERG; higher = less effect of the substance).
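Further: peak tail current of the secondary pulse compared with the same well before compound.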

Chain of human ether-à-go-go-related gene (hERG) potassium channel (Q12809 whole entry, looked up): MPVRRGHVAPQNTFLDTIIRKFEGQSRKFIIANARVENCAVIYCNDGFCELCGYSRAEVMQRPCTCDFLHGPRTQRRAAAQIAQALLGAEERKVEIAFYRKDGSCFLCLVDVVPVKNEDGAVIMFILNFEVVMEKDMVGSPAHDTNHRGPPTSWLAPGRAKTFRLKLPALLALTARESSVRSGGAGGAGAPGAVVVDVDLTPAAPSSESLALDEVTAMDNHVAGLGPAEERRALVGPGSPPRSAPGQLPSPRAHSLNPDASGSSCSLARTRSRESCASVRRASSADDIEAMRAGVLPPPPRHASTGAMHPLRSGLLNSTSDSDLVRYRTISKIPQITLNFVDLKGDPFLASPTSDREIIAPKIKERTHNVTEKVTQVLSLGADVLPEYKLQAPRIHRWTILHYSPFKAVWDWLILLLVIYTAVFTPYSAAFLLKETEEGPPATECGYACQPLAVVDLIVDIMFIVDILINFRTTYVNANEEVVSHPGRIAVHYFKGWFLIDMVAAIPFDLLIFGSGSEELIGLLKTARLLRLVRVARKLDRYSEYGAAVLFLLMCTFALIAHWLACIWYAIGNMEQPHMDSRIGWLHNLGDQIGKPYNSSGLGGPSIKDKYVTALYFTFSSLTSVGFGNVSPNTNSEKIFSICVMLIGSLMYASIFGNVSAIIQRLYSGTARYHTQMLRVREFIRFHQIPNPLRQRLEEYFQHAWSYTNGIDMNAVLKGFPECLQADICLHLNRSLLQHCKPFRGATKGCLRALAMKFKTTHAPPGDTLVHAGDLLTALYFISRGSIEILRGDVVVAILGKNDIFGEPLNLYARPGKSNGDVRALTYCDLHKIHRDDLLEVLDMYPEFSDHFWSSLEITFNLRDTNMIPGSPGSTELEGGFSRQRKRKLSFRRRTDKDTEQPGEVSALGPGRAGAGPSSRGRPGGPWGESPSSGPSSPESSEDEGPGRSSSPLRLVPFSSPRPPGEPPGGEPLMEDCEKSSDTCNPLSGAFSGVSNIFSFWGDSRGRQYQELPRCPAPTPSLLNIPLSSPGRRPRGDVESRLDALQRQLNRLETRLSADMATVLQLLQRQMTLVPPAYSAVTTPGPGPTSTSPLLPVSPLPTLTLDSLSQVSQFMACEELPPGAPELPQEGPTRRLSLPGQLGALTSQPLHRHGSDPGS

`CCOP(=O)(CC(C(C)=O)C(O)c1ccccc1)OCC` (centres unmarked) was tested. Which “hERG current change (%, negative = inhibition) at 10uM” value did it give?
Its value is 11.3%.

For `Cc1ccc(S(=O)(=O)Nc2ccc3c(c2)nc(CCN2CCCC2)n3C)cc1`, which “hERG current change (%, negative = inhibition) at 10uM” value is on record?
Its value is -42.5%.

`Cc1ccc(S(=O)(=O)NCC(=O)OCC(=O)c2ccc(Cl)s2)cc1` was tested. Which “hERG current change (%, negative = inhibition) at 10uM” value did it give?
Its value is 1.12%.

Which “hERG current change (%, negative = inhibition) at 10uM” value does the source give for `CCCC(c1nnnn1C(C)(C)CC)N1CCN(C(=O)c2ccco2)CC1.Cl` (centres unmarked) here?
The value was -54%.

Which “hERG current change (%, negative = inhibition) at 10uM” value does the source give for `Cc1cc2nc(C3CCN(CC4COc5ccccc5O4)CC3)[nH]c2cc1C` (centres unmarked) here?
The value was -73.9%.

With `CN1CCC(OC(=O)c2cccc(F)c2)CC1.Cl` as the compound, how does the “hERG current change (%, negative = inhibition) at 10uM” value read?
The value was -0.186%.

For `Cc1ccc(N(CC(O)CN2CCCCC2)S(=O)(=O)c2ccc(C)cc2)cc1` (centres unmarked), which “hERG current change (%, negative = inhibition) at 10uM” value is on record?
The value was 13.8%.

With `CN(C)CCOCCOc1ccc(Cl)c2ccccc12.O=C(O)C(=O)O` as the compound, how does the “hERG current change (%, negative = inhibition) at 10uM” value read?
The value was -44.5%.

Which “hERG current change (%, negative = inhibition) at 10uM” value does the source give for `COc1cccc(OCc2cc(C(=O)N3CCN(c4ccccc4O)CC3)no2)c1` here?
Its value is 4.71%.

Which “hERG current change (%, negative = inhibition) at 10uM” value does the source give for `CN(Cc1ccccc1)C1CCN(Cc2ccccc2[N+](=O)[O-])CC1.O=C(O)C(=O)O` here?
Its value is -59.6%.

For `COc1ccc(OCC(=O)N2CCN(S(=O)(=O)c3ccc(Cl)cc3)CC2)cc1`, which “hERG current change (%, negative = inhibition) at 10uM” value is on record?
The value was -22.9%.

`CN(C)S(=O)(=O)c1ccc(N2CCCC2)c(C(=O)Nc2ccccc2Br)c1` was tested. Which “hERG current change (%, negative = inhibition) at 10uM” value did it give?
Its value is -58.3%.

With `Cc1ccc(NC(=S)NCc2ccccc2Cl)c(C)c1` as the compound, how does the “hERG current change (%, negative = inhibition) at 10uM” value read?
Its value is 2.81%.

With `COc1ccccc1NC(=O)Nc1ncccc1C` as the compound, how does the “hERG current change (%, negative = inhibition) at 10uM” value read?
Its value is -1.09%.

`CCOC(=O)C(C)CC(C)C(=O)N1CCOCCN(C(=O)C(C)CC(C)C(=O)OCC)CCOCC1` (centres unmarked) was tested. Which “hERG current change (%, negative = inhibition) at 10uM” value did it give?
Its value is -9.48%.

`COc1ccc([N+](=O)[O-])cc1NC(=O)CCCOc1ccccc1` was tested. Which “hERG current change (%, negative = inhibition) at 10uM” value did it give?
Its value is 21.6%.

How did the “hERG current change (%, negative = inhibition) at 10uM” value turn out when `Fc1cccc(Cc2noc(CN3CCCCC3CCc3ccccn3)n2)c1` (centres unmarked) was run?
Its value is 0.789%.

How did the “hERG current change (%, negative = inhibition) at 10uM” value turn out when `CCCc1cc(C(=O)N2CCCC(N3CCN(c4ccc(F)cc4)CC3)C2)no1` (centres unmarked) was run?
Its value is -73%.

How did the “hERG current change (%, negative = inhibition) at 10uM” value turn out when `CCOc1ccccc1CN1CCN(C2CCSCC2)CC1CCO` (centres unmarked) was run?
Its value is -25.9%.

For `N/C(=N\O)c1ccc([N+](=O)[O-])s1`, which “hERG current change (%, negative = inhibition) at 10uM” value is on record?
Its value is 11%.

`COc1ccc(-c2cn(Cc3ccc(C(N)=O)cc3)c(-c3ccc(Cl)nc3)n2)cc1` was tested. Which “hERG current change (%, negative = inhibition) at 10uM” value did it give?
Its value is -71.4%.

Which “hERG current change (%, negative = inhibition) at 10uM” value does the source give for `CC1(C)CC(N2CCN(Cc3ccccc3)CC2)=CC(=[N+]2CCCCC2)C1.[I-]` here?
Its value is 7.04%.

With `CCOC(=O)c1c(NC(=O)CN2C(=O)NC3(CCCCCC3)C2=O)sc(C)c1-c1ccc(C)cc1` as the compound, how does the “hERG current change (%, negative = inhibition) at 10uM” value read?
The value was 4.24%.

With `Cc1cc(OCC(=O)NCc2ccncc2)c2c3c(c(=O)oc2c1)CCCC3` as the compound, how does the “hERG current change (%, negative = inhibition) at 10uM” value read?
The value was -62.2%.

For `COc1cc(C)c(Br)cc1S(=O)(=O)NCCN1CCOCC1`, which “hERG current change (%, negative = inhibition) at 10uM” value is on record?
Its value is 12.5%.

`Cc1ccc(NC(=O)N2CCCc3ccccc32)cc1C` was tested. Which “hERG current change (%, negative = inhibition) at 10uM” value did it give?
Its value is -29.2%.

With `O=C(CCC1CCCN(c2ncccn2)C1)N1CCN(c2ccccn2)CC1` (centres unmarked) as the compound, how does the “hERG current change (%, negative = inhibition) at 10uM” value read?
Its value is -23%.

Which “hERG current change (%, negative = inhibition) at 10uM” value does the source give for `Cc1ccc(NS(=O)(=O)c2cccc(C(=O)N3CCN(C(=O)c4ccco4)CC3)c2)cc1` here?
The value was -36.8%.

Which “hERG current change (%, negative = inhibition) at 10uM” value does the source give for `C=C1c2ccccc2NC(=O)N1c1ccc(OC)cc1` here?
The value was 12.8%.

With `C#CC[N+](C)(C)CC#Cc1ccc(C)cc1.[Br-]` as the compound, how does the “hERG current change (%, negative = inhibition) at 10uM” value read?
Its value is 6.33%.

With `CCCCC1=C([O-])C2N=CC=CC2=[N+](c2ccccn2)C1=O` (centres unmarked) as the compound, how does the “hERG current change (%, negative = inhibition) at 10uM” value read?
Its value is 0.715%.

Which “hERG current change (%, negative = inhibition) at 10uM” value does the source give for `Cc1cc(N2CCN(C(=O)c3ccco3)CC2)n2ncc(-c3ccccc3)c2n1` here?
Its value is -50.5%.

`[N-]=[N+]=NC[C@H](Cc1ccccc1)N1CC[C@@H](OCc2ccccc2)CCC1=O` was tested. Which “hERG current change (%, negative = inhibition) at 10uM” value did it give?
The value was -13.3%.

With `Cc1ccc(Cn2ncc3c(N4CCN(c5ccc(C)cc5)CC4)ncnc32)cc1` as the compound, how does the “hERG current change (%, negative = inhibition) at 10uM” value read?
The value was 8.18%.

`CCN1CCN(c2nc(N)c([N+](=O)[O-])c(Nc3cccc(C)c3)n2)CC1` was tested. Which “hERG current change (%, negative = inhibition) at 10uM” value did it give?
Its value is -45%.

With `Cc1oc2c(c(C)cc3oc(=O)c(CC(=O)NCCCN4CCCC4=O)c(C)c32)c1C` as the compound, how does the “hERG current change (%, negative = inhibition) at 10uM” value read?
The value was -0.519%.

With `C=CCNC(=O)CC(=O)N/N=C/c1ccc(F)cc1` as the compound, how does the “hERG current change (%, negative = inhibition) at 10uM” value read?
Its value is -3.54%.

With `N=c1c(S(=O)(=O)c2ccccc2)cc2c(=O)n3ccccc3nc2n1Cc1ccco1` as the compound, how does the “hERG current change (%, negative = inhibition) at 10uM” value read?
Its value is -18.9%.

`N#CCCN(CCN1CCCC1)S(=O)(=O)c1ccc(-c2ccc([N+](=O)[O-])cc2)cc1` was tested. Which “hERG current change (%, negative = inhibition) at 10uM” value did it give?
Its value is -79.1%.

`CC(=O)c1cccc(OCC(O)CNCCc2ccc(Cl)cc2)c1` (centres unmarked) was tested. Which “hERG current change (%, negative = inhibition) at 10uM” value did it give?
Its value is -49%.

How did the “hERG current change (%, negative = inhibition) at 10uM” value turn out when `Cc1ccc2nc(NCCC(=O)O)nc(-c3ccccc3)c2c1` was run?
The value was 3.76%.

How did the “hERG current change (%, negative = inhibition) at 10uM” value turn out when `COc1ccc(S(=O)(=O)N2CCC(C(=O)NCc3cccc(OC)c3)CC2)cc1` was run?
Its value is -17.4%.

How did the “hERG current change (%, negative = inhibition) at 10uM” value turn out when `CCOc1ccc(N(C(=O)c2cnccn2)C(C(=O)NC2CCCCC2)c2ccc(O)cc2)cc1` (centres unmarked) was run?
Its value is 10.4%.

For `Cc1ccc2nc(CSc3nnc4ccccn34)cc(=O)n2c1`, which “hERG current change (%, negative = inhibition) at 10uM” value is on record?
The value was 13.2%.

Which “hERG current change (%, negative = inhibition) at 10uM” value does the source give for `Nc1nc(-c2ccc3c(c2)CCC(=O)N3)cs1` here?
Its value is 16.5%.

`Cc1noc(C)c1S(=O)(=O)Nc1ccc(C(C)C)cc1` was tested. Which “hERG current change (%, negative = inhibition) at 10uM” value did it give?
Its value is -17.6%.

Which “hERG current change (%, negative = inhibition) at 10uM” value does the source give for `CCOc1ccc(C(=O)N2CCCC2)cc1OC` here?
Its value is -14.7%.

`COc1ccc2c(c1)CCc1c(C(=O)Nc3cc(C)n(Cc4ccc(Cl)cc4)n3)noc1-2` was tested. Which “hERG current change (%, negative = inhibition) at 10uM” value did it give?
Its value is -30.5%.

How did the “hERG current change (%, negative = inhibition) at 10uM” value turn out when `CCC(Oc1ccccc1)C(=O)Nc1cc(Cl)ccc1-n1cncn1` (centres unmarked) was run?
The value was -14.1%.

How did the “hERG current change (%, negative = inhibition) at 10uM” value turn out when `COc1c(F)c(F)c(C(=O)Nc2ccccc2N2CCN(C(=O)C(C)C)CC2)c(F)c1F` was run?
The value was 6.51%.

How did the “hERG current change (%, negative = inhibition) at 10uM” value turn out when `CCOC(=O)C(CCCOc1ccc(C)cc1)C(=O)OCC` was run?
The value was -8.52%.

`CCN(C(=O)Cc1c(C(=O)O)n(C)c2ccccc12)c1cc(OC)ccc1OC` was tested. Which “hERG current change (%, negative = inhibition) at 10uM” value did it give?
Its value is 11.9%.

With `CC(C)CNC(=O)C(=O)NCCCN1CCOCC1` as the compound, how does the “hERG current change (%, negative = inhibition) at 10uM” value read?
Its value is -61.6%.

`O=C(CN1CCCC1)Nc1ccccc1Sc1ccccc1` was tested. Which “hERG current change (%, negative = inhibition) at 10uM” value did it give?
The value was -13.5%.

For `O=C(COCc1cc(-c2ccc3c(c2)OCO3)on1)N1CCCCC1`, which “hERG current change (%, negative = inhibition) at 10uM” value is on record?
Its value is 4.66%.

With `COc1ccc(S(=O)(=O)NCc2ccncc2)cc1NC(=O)c1ccc(Cl)cc1` as the compound, how does the “hERG current change (%, negative = inhibition) at 10uM” value read?
Its value is -67.4%.

For `COC(=O)c1ccc2c(=O)n(Cc3ccc4c(c3)OCO4)c(=S)[nH]c2c1`, which “hERG current change (%, negative = inhibition) at 10uM” value is on record?
The value was 16.3%.

For `O=C(O)CCCCn1c(SCc2cc(=O)n3cc(Cl)ccc3n2)nc2ccsc2c1=O`, which “hERG current change (%, negative = inhibition) at 10uM” value is on record?
The value was 2.87%.

For `CN(CC(=O)Nc1ccccc1Cl)C(=O)COC(=O)c1nc(Cl)ccc1Cl`, which “hERG current change (%, negative = inhibition) at 10uM” value is on record?
Its value is -20%.

Source: paper PMC4336329 (PLoS ONE, 2015)
